Results on 20 compounds are retold here after PubChem BioAssay (Tox21).

Assay [1] can be described thus: qHTS assay for small molecule agonists of the p53 signaling pathway (AID 651631; calls by dose curve; further: nearly all actives have a fitted effect of over 15% in size; further: potency means the concentration at half of the fitted maximal effect). The method in brief:
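Readout was fluorescence from the LiveBLAzer FRET substrate, applied for 2 h at room temperature after 16 h compound exposure at 37 °C. Cells were the p53RE-bla HCT-116 line, with beta-lactamase driven by p53 response elements.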

Assay [2] in a line: qHTS assay for small molecules that induce genotoxicity in human embryonic kidney cells expressing luciferase-tagged ATAD5 (AID 651632). Further: nearly all actives have a fitted effect of over 15% in size. The method in brief: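 HEK293T cells carrying luciferase-tagged ATAD5 were given compound or DMSO vehicle and incubated 16 hr at 37C, 5% CO2. Luciferase activity was read after 30 min at room temperature with Amplite; a rise signals genotoxic stress.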
A general note: Quantitative high-throughput screening tests each substance at several concentrations.

The nature of assay [3]: qHTS assay for small molecule agonists of the p53 signaling pathway - cell viability (AID 651633; calls by dose curve; further: series mostly up to about 83 µM; nearly all actives have a fitted effect of over 30% in size). The essentials:
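p53RE-bla cells were treated with compound for 16 hours at 37 C. Cytotoxicity was then measured as CellTiter-Glo luminescence after 30 min at room temperature.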

Assay [4] in a line: qHTS assay for small molecules that induce genotoxicity in human embryonic kidney cells expressing luciferase-tagged ATAD5 - cell viability (AID 651634; calls by dose curve; further: nearly all actives have a fitted effect of over 25% in size; further: potency means the concentration at half of the fitted maximal effect). The essentials:
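HEK293T cells carrying luciferase-tagged ATAD5, 2,000 cells/well, exposed to compound for 15.5 hr at 37C. Viability read as live-cell protease activity by CellTiter-Fluor fluorescence after 30 min at 37C.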

Assay [5] in a line: qHTS assay for small molecule disruptors of the mitochondrial membrane potential - cell viability (AID 720634; calls by dose curve;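 further: human HepG2 liver cancer cells; series mostly up to about 83 µM; nearly all actives have a fitted effect of over 20% in size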). The essentials: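 HepG2 cells, 2,000 per well, attached overnight, then treated 1 hr at 37 C, 5% CO2. Viability read as ATP by CellTiter-Glo luminescence after 30 min at room temperature. Read in the same wells as the m-MPI membrane-potential dye assay.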
A short description of assay [6]: qHTS assay for small molecule disruptors of the mitochondrial membrane potential (AID 720635). Further: potency means the concentration at half of the fitted maximal effect. The essentials: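 HepG2 cells exposed to compound 1 hr at 37C, then Mito-MPS dye 30 min. Ratio read of aggregate (540/590 nm) versus monomer (490/535 nm) fluorescence.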
Assay [7] can be described thus: qHTS assay to test for compound auto fluorescence at 590 nm (red) in HepG2 cells (AID 720674). Further: potency means the concentration at half of the fitted maximal effect. The method in brief: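 HepG2 cells, 2,000 per well in MEM with 10% FBS, attached overnight at 37 C, then got 23 nL compound or DMSO. After 1 hr at 37 C, 5% CO2, red fluorescence was read at 540/590 nm against Rose Bengal sodium as reference.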
Assay [8] is described as follows: qHTS assay to test for compound auto fluorescence at 535 nm (green) in HepG2 cells (AID 720675). Further: potency means the concentration at half of the fitted maximal effect.
The nature of assay [9]: qHTS assay to test for compound auto fluorescence at 460 nm (blue) in HEK293 cells (AID 720678). The method in brief:
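Intrinsic compound fluorescence is recorded in live HEK293 cultures after overnight incubation at 37C, 5% CO2, using excitation 405 nm and emission 460 nm. Values are referenced to triamterene.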

The nature of assay [10]: qHTS assay to test for compound auto fluorescence at 590 nm (red) in HEK293 cells (AID 720679). Further: potency means the concentration at half of the fitted maximal effect. The essentials:
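Red autofluorescence, HEK293 cells: 2,000 cells/well; attach 4-5 hr 37C; add 23 nL cpd or DMSO; incubate o/n 37C 5% CO2; read Ex540/Em590; Rose Bengal sodium reference.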

The structures appear in SMILES notation. Several values for one entry are separate records, joined by “and”; a condition that tells them apart may be missing. Equal entries are not always repeated. Values without a mark were called inactive. Records with an inconclusive call do not appear. Activity calls are given as the source filed them. Unless noted, the call rests on the fitted dose curve; in most records, active means well fitted curve in the direction sought with a large enough effect in the repeat runs; inconclusive means weak or mixed curves; inactive means no such curve, though single readings can be large; an effect the other way counts as inactive or inconclusive.
On the % scale 0 is the no-effect control and ±100 the full control effect; tags describe the fitted curve by direction and shape or compound fluorescence and quenching.

As to `Nc1cc(C(=O)O)c(O)c(S(=O)(=O)O)c1`, the Potency entry in [1], in [2], in assay [3], in assay [4], in assay [5] and in assay [6] was “inactive” each time. The Potency entry in assay [7], in assay [8] and in [10] was “inactive” each time. For the same compound, the call in assay [9] was inactive.
With `O=C(O)c1ccccc1Cl`, the Potency entry in assay [1], in assay [2], in assay [3], in [4], in assay [5] and in assay [7] was “inactive” throughout. The Potency entry in assay [8] and in [10] was “inactive” in each case. Moreover, the outcome in [9] was inactive.
Turning to `O=[N+]([O-])c1ccc(NCCO)c(OCCO)c1`, the Potency result in [1], in assay [2], in [3], in [5], in assay [6] and in assay [7] was “inactive” each time. In addition, the Potency entry in assay [8] and in [10] was “inactive” each time. Further, the Potency in assay [4] was 61.2 µM (active). In addition, the result in [9] was inactive.
As for `C[C@H]1C[C@H]2[C@@H]3CCC4=CC(=O)C=C[C@]4(C)[C@@]3(Cl)[C@@H](O)C[C@]2(C)[C@@]1(O)C(=O)CO`, the Potency result in assay [1], in [2], in [3], in assay [4], in assay [5] and in assay [6] was “inactive” in each case. The Potency result in assay [7], in assay [8] and in [10] was “inactive” each time. The compound was called inactive in assay [9].
`COC(=O)c1ccc(I)cc1S(=O)(=O)NC(=O)Nc1nc(C)nc(OC)n1`: the Potency result in [1], in assay [2], in assay [3], in assay [4], in assay [5] and in assay [7] was “inactive” in each case. In addition, the Potency entry in [8] and in [10] was “inactive” in each case. Further, the compound was called inactive in assay [9].
For `CC(COCCO)OCCO` (centres undefined), the Potency entry in assay [1], in [2], in assay [3], in [4], in [5] and in assay [7] was “inactive” throughout. The Potency result in assay [8] and in assay [10] was “inactive” each time. Further, the outcome in assay [9] was inactive.
As to `O=C1OC(CN2CCOCC2)CN1/N=C/c1ccc([N+](=O)[O-])o1` (centres undefined), the Potency result in assay [1], in assay [2], in assay [3], in assay [4], in [5] and in assay [6] was “inactive” each time. The fluorescence, relative to Rose Bengal in [7] is -0.0946% [at 18.6 µM]. Further, in [8], the fluorescence, % of fluorescein control was -0.0437% [at 18.6 µM]. The fluorescence, % of triamterene in [9] was -0.0248% [at 18.6 µM]. In assay [10], the fluorescence, % of fluorescent control is 0.088% [at 18.6 µM].
With `N=c1ccn2c(n1)O[C@H]1[C@H](O)[C@@H](CO)O[C@H]12`, the Potency in [1] is 1.5 µM (active) and 1.72 µM (active). Also, the Potency entry in assay [2], in [3], in assay [4], in [5], in assay [6] and in assay [7] was “inactive” in each case. Besides, the Potency entry in assay [10] was “inactive”. In addition, the compound was classed as inactive in assay [9].
As for `CCCCC1=NC2(CCCC2)C(=O)N1Cc1ccc(-c2ccccc2-c2nn[nH]n2)cc1`, the Potency result in assay [1], in assay [2], in assay [3], in assay [4], in [5] and in [7] was “inactive” each time. For the same compound, the Potency result in assay [8] and in [10] was “inactive” in each case. In addition, the call in assay [9] was inactive.
For the compound `c1ccc(-c2ccccn2)nc1`, the Potency result in assay [1], in [2], in [3], in assay [4], in assay [5] and in assay [6] was “inactive” throughout. The Potency entry in assay [7], in [8] and in assay [10] was “inactive” in each case. Also, in [9], the compound was called inactive.
Consider `CCCCC(CC)CN1C(=O)C2C3C=CC(C3)C2C1=O` (centres undefined), for which the Potency entry in assay [1], in [2], in assay [3], in [4], in [5] and in assay [7] was “inactive” each time. Moreover, the Potency result in assay [8] and in assay [10] was “inactive” each time. Besides, the Potency in [6] is 6.11 µM (active). Also, the call in assay [9] was inactive.
For the compound `C[C@@H]1C[C@H]2O[C@@]3(O[C@@H]2C(C)(C)O)[C@H](O)[C@@]2(C)[C@@H]4CC[C@H]5C(C)(C)[C@@H](O[C@@H]6OC[C@@H](O)[C@H](O)[C@H]6O)CC[C@@]56C[C@@]46CC[C@]2(C)[C@@H]13`, the Potency result in [1], in assay [2], in assay [3], in assay [4], in assay [5] and in assay [8] was “inactive” each time. Besides, the Potency entry in [10] was “inactive”. For the same compound, the Potency in assay [6] was 5.38 µM (active). In addition, in [9], the compound was called inactive.
With `COC(C)OC`, the Potency entry in [1], in assay [2], in [3], in assay [4], in [5] and in assay [7] was “inactive” each time. Further, the Potency entry in [8] and in assay [10] was “inactive” in each case. For the same compound, in assay [9], the compound was called inactive.
For `OC[C@H]1O[C@@H](OCCc2ccc(O)cc2)[C@H](O)[C@@H](O)[C@@H]1O`, the Potency entry in [1], in [2], in assay [3], in [4], in assay [5] and in [6] was “inactive” each time. In addition, the Potency entry in assay [7], in [8] and in assay [10] was “inactive” each time. Besides, in assay [9], the compound was classed as inactive.
With `Clc1ccc(Cn2c(CN3CCCC3)nc3ccccc32)cc1`, the Potency entry in assay [1], in [2], in [3], in [4] and in assay [5] was “inactive” each time. In assay [7], the fluorescence, relative to Rose Bengal was -0.15% [at 18.6 µM]. Besides, the fluorescence, % of fluorescein control in assay [8] was 0.097% [at 18.6 µM]. Further, in assay [9], the fluorescence, % of triamterene is 0.123% [at 18.6 µM]. For the same compound, the fluorescence, % of fluorescent control in [10] is 0.574% [at 18.6 µM].
As to `CCOC(=O)Cc1cccc2ccccc12`, the Potency result in assay [1], in assay [2], in assay [3], in [4], in assay [5] and in assay [7] was “inactive” throughout. The Potency entry in assay [8] and in assay [10] was “inactive” each time. The compound was classed as inactive in assay [9].
With `CCN(CC)c1ccc2c(-c3ccccc3C(=O)O)c3ccc(=[N+](CC)CC)cc-3oc2c1`, the Potency result in assay [1], in assay [2], in [3] and in assay [5] was “inactive” in each case. In addition, the Potency in [4] was 21.7 µM (active); in [7], 1 µM (active); in [8], 31.6 µM (active); in [10] it was 1.12 µM [fluorescent] (active). The call in assay [9] was inactive.
With `CC/C=C\CCOC(=O)CC`, the Potency result in assay [1], in [2], in assay [3], in assay [4], in assay [5] and in assay [7] was “inactive” each time. Moreover, the Potency entry in assay [8] and in [10] was “inactive” throughout. Also, in assay [9], the outcome was inactive.
`C[N+]1(CC2COC(c3ccccc3)(C3CCCCC3)O2)CCCCC1` (centres undefined): the Potency result in assay [1], in [2], in assay [3], in assay [4], in [5] and in assay [6] was “inactive” throughout. For the same compound, the Potency entry in [7], in assay [8] and in [10] was “inactive” each time. In addition, in assay [9], the compound was called inactive.
With `CCN(CC)CCNC(=O)c1cc(Br)c(N)cc1OC`, the Potency result in assay [1], in [2], in assay [3], in assay [4], in [5] and in assay [6] was “inactive” in each case. Further, the Potency result in assay [7], in assay [8] and in assay [10] was “inactive” in each case. Moreover, the result in [9] was inactive.
